Whole data set: some 1,100 compounds, median “Wnt reporter firefly/Renilla luciferase ratio relative to plate median” near 1.1, cut for the highest 2% near 1.6. Shown is part of a subset that was picked to be rich in the highest values.
Test system: HEK293T (UBE3A T485A transfected, BAR Wnt reporter)
Assay: Wnt reporter firefly/Renilla luciferase ratio relative to plate median (fold (linear ratio)); higher = more Wnt/beta-catenin reporter activation
Details: 24 h
Procedure, shortened: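 HEK293T cells were grown in DMEM with 10% FBS at 37°C and 5% CO2, at 4500 cells/well in white 384-well plates. They were transfected with a BAR firefly luciferase Wnt reporter, TK-Renilla and an expression plasmid using Fugene 6. Four hours later, robots dosed the chemicals at 0.01–100 uM for 24 h, followed by Dual-Glo luciferase readout. Wnt activity (firefly/Renilla ratio) and cell health (raw Renilla) were median-centred per plate, averaged over four biological replicates.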

## CC(C(C)N1CC(=O)NC(=O)C1)N1CC(=O)NC(=O)C1 (stereo not drawn)
concentration: 0.01 uM
  Wnt reporter firefly/Renilla luciferase ratio: 1.31
concentration: 0.1 uM
  Wnt reporter firefly/Renilla luciferase ratio: 1.88
concentration: 1 uM
  Wnt reporter firefly/Renilla luciferase ratio: 1.23
concentration: 10 uM
  Wnt reporter firefly/Renilla luciferase ratio: 1.33
concentration: 100 uM
  Wnt reporter firefly/Renilla luciferase ratio: 1.53

## CC(=O)[C@@]1(O)CC[C@H]2[C@@H]3CCC4=CC(=O)CC[C@]4(C)[C@H]3CC[C@@]21C [17alpha-Hydroxyprogesterone]
concentration: 0.1 uM
  Wnt reporter firefly/Renilla luciferase ratio: 1.06
concentration: 1 uM
  Wnt reporter firefly/Renilla luciferase ratio: 1.02
concentration: 10 uM
  Wnt reporter firefly/Renilla luciferase ratio: 1.03
concentration: 100 uM
  Wnt reporter firefly/Renilla luciferase ratio: 0.475

## CN1C(=O)N(c2ccccc2Br)Cc2cnc(Nc3ccc4c(c3)OCC(CO)O4)nc21 (stereo not drawn)
concentration: 0.1 uM
  Wnt reporter firefly/Renilla luciferase ratio: 0.694
concentration: 1 uM
  Wnt reporter firefly/Renilla luciferase ratio: 0.73
concentration: 10 uM
  Wnt reporter firefly/Renilla luciferase ratio: 1.19

## CCCCC(CC)COC(=O)CCCCCCCC(=O)OCC(CC)CCCC (stereo not drawn) [Bis(2-ethylhexyl) nonanedioate]
concentration: 0.1 uM
  Wnt reporter firefly/Renilla luciferase ratio: 1.04
concentration: 1 uM
  Wnt reporter firefly/Renilla luciferase ratio: 0.979
concentration: 10 uM
  Wnt reporter firefly/Renilla luciferase ratio: 1.33
concentration: 100 uM
  Wnt reporter firefly/Renilla luciferase ratio: 1.24

## O=C([N-]S(=O)(=O)/C=C/c1ccccc1)c1ccc(F)cc1Cl.[Na+]
concentration: 0.1 uM
  Wnt reporter firefly/Renilla luciferase ratio: 1.15
concentration: 1 uM
  Wnt reporter firefly/Renilla luciferase ratio: 1.07
concentration: 10 uM
  Wnt reporter firefly/Renilla luciferase ratio: 0.657
concentration: 100 uM
  Wnt reporter firefly/Renilla luciferase ratio: 0.3

## Cc1cn([C@H]2C[C@H](N=[N+]=[N-])[C@@H](CO)O2)c(=O)[nH]c1=O [3'-Azido-3'-deoxythymidine]
concentration: 0.1 uM
  Wnt reporter firefly/Renilla luciferase ratio: 1.15
concentration: 1 uM
  Wnt reporter firefly/Renilla luciferase ratio: 1.04
concentration: 10 uM
  Wnt reporter firefly/Renilla luciferase ratio: 1.15
concentration: 100 uM
  Wnt reporter firefly/Renilla luciferase ratio: 1.07

## Nc1nc2nc[nH]c2c(=S)[nH]1 [6-Thioguanine]
concentration: 0.1 uM
  Wnt reporter firefly/Renilla luciferase ratio: 1.31
concentration: 1 uM
  Wnt reporter firefly/Renilla luciferase ratio: 1.03

## CC(C)(c1ccc(O)cc1)c1ccc(O)cc1 [Bisphenol A]
concentration: 0.01 uM
  Wnt reporter firefly/Renilla luciferase ratio: 1.09
concentration: 0.1 uM
  Wnt reporter firefly/Renilla luciferase ratio: 1.13
concentration: 1 uM
  Wnt reporter firefly/Renilla luciferase ratio: 1.05
concentration: 10 uM
  Wnt reporter firefly/Renilla luciferase ratio: 0.924
concentration: 100 uM
  Wnt reporter firefly/Renilla luciferase ratio: 0.302

## CC#C[C@]1(O)CC[C@H]2[C@@H]3CCC4=CC(=O)CCC4=C3[C@@H](c3ccc(N(C)C)cc3)C[C@@]21C [Mifepristone]
concentration: 0.1 uM
  Wnt reporter firefly/Renilla luciferase ratio: 0.957
concentration: 1 uM
  Wnt reporter firefly/Renilla luciferase ratio: 0.893
concentration: 10 uM
  Wnt reporter firefly/Renilla luciferase ratio: 0.624
concentration: 100 uM
  Wnt reporter firefly/Renilla luciferase ratio: 0.0932

## CCCC(CCC)C(=O)O [Valproic acid]
concentration: 0.01 uM
  Wnt reporter firefly/Renilla luciferase ratio: 1.2
concentration: 0.1 uM
  Wnt reporter firefly/Renilla luciferase ratio: 0.995
concentration: 1 uM
  Wnt reporter firefly/Renilla luciferase ratio: 1.01
concentration: 10 uM
  Wnt reporter firefly/Renilla luciferase ratio: 1.14
concentration: 100 uM
  Wnt reporter firefly/Renilla luciferase ratio: 1.69

## CCCOC(=O)c1ccc(O)cc1 [Propylparaben]
concentration: 0.1 uM
  Wnt reporter firefly/Renilla luciferase ratio: 1.46
concentration: 1 uM
  Wnt reporter firefly/Renilla luciferase ratio: 1.02
concentration: 10 uM
  Wnt reporter firefly/Renilla luciferase ratio: 0.949
concentration: 100 uM
  Wnt reporter firefly/Renilla luciferase ratio: 0.169

## CCNc1cccc(C)c1 [N-Ethyl-3-methylaniline]
concentration: 0.1 uM
  Wnt reporter firefly/Renilla luciferase ratio: 0.98
concentration: 1 uM
  Wnt reporter firefly/Renilla luciferase ratio: 1.05
concentration: 10 uM
  Wnt reporter firefly/Renilla luciferase ratio: 1.05
concentration: 100 uM
  Wnt reporter firefly/Renilla luciferase ratio: 1.54

## O=C(O)[C@H](O)[C@@H](O)C(=O)O [L-Tartaric acid]
concentration: 0.1 uM
  Wnt reporter firefly/Renilla luciferase ratio: 1.14
concentration: 1 uM
  Wnt reporter firefly/Renilla luciferase ratio: 1.29
concentration: 10 uM
  Wnt reporter firefly/Renilla luciferase ratio: 0.958
concentration: 100 uM
  Wnt reporter firefly/Renilla luciferase ratio: 1.46

## Cc1ccc(C(C)C)c(O)c1 [Thymol]
concentration: 0.1 uM
  Wnt reporter firefly/Renilla luciferase ratio: 0.988
concentration: 1 uM
  Wnt reporter firefly/Renilla luciferase ratio: 1.09
concentration: 10 uM
  Wnt reporter firefly/Renilla luciferase ratio: 1.29
concentration: 100 uM
  Wnt reporter firefly/Renilla luciferase ratio: 1.08

## CCOC(=O)C(C)Oc1ccc(Oc2cnc3cc(Cl)ccc3n2)cc1 (stereo not drawn) [Quizalofop-ethyl]
concentration: 0.01 uM
  Wnt reporter firefly/Renilla luciferase ratio: 0.779
concentration: 0.1 uM
  Wnt reporter firefly/Renilla luciferase ratio: 1.1
concentration: 1 uM
  Wnt reporter firefly/Renilla luciferase ratio: 1.03
concentration: 10 uM
  Wnt reporter firefly/Renilla luciferase ratio: 1.09
concentration: 100 uM
  Wnt reporter firefly/Renilla luciferase ratio: 0.981

## CNC(=O)[C@H]1O[C@@H](n2cnc3c(NCc4cc(Cl)ccc4OCc4cc(C)no4)ncnc32)[C@H](O)[C@@H]1N
concentration: 0.1 uM
  Wnt reporter firefly/Renilla luciferase ratio: 0.941
concentration: 1 uM
  Wnt reporter firefly/Renilla luciferase ratio: 1.17
concentration: 10 uM
  Wnt reporter firefly/Renilla luciferase ratio: 1.13
concentration: 100 uM
  Wnt reporter firefly/Renilla luciferase ratio: 1.06

## CS(=O)(=O)c1ccc([C@@H](C[C@H]2CCC(=O)C2)C(=O)Nc2cnccn2)cc1Cl [Piragliatin]
concentration: 0.1 uM
  Wnt reporter firefly/Renilla luciferase ratio: 1.03
concentration: 1 uM
  Wnt reporter firefly/Renilla luciferase ratio: 0.959
concentration: 10 uM
  Wnt reporter firefly/Renilla luciferase ratio: 1.02
concentration: 100 uM
  Wnt reporter firefly/Renilla luciferase ratio: 1.3

## CCCCCC(=O)O [Hexanoic acid]
concentration: 0.1 uM
  Wnt reporter firefly/Renilla luciferase ratio: 1.02
concentration: 1 uM
  Wnt reporter firefly/Renilla luciferase ratio: 0.926
concentration: 10 uM
  Wnt reporter firefly/Renilla luciferase ratio: 1.05
concentration: 100 uM
  Wnt reporter firefly/Renilla luciferase ratio: 1.27

## CCOC(=O)COc1ccc2c(c1)CC(NCC(O)c1cccc(Cl)c1)CC2.Cl (stereo not drawn)
concentration: 0.1 uM
  Wnt reporter firefly/Renilla luciferase ratio: 1.06
concentration: 1 uM
  Wnt reporter firefly/Renilla luciferase ratio: 1.18
concentration: 10 uM
  Wnt reporter firefly/Renilla luciferase ratio: 1.15
concentration: 100 uM
  Wnt reporter firefly/Renilla luciferase ratio: 1.19

## OCCO [Ethylene glycol]
concentration: 0.1 uM
  Wnt reporter firefly/Renilla luciferase ratio: 1.37
concentration: 1 uM
  Wnt reporter firefly/Renilla luciferase ratio: 1.07
concentration: 10 uM
  Wnt reporter firefly/Renilla luciferase ratio: 1.12
concentration: 100 uM
  Wnt reporter firefly/Renilla luciferase ratio: 1.27

## CN(C)C(=O)NC1(c2ccccc2)CCN(CCC[C@@]2(c3ccc(Cl)c(Cl)c3)CCCN(C(=O)c3ccccc3)C2)CC1
concentration: 0.1 uM
  Wnt reporter firefly/Renilla luciferase ratio: 1.08
concentration: 1 uM
  Wnt reporter firefly/Renilla luciferase ratio: 0.903
concentration: 10 uM
  Wnt reporter firefly/Renilla luciferase ratio: 0.985

## CC(C)c1cccc(C(C)C)c1N1C(=O)c2ccc(O)cc2C1=O
concentration: 0.1 uM
  Wnt reporter firefly/Renilla luciferase ratio: 1.19
concentration: 1 uM
  Wnt reporter firefly/Renilla luciferase ratio: 1.17
concentration: 10 uM
  Wnt reporter firefly/Renilla luciferase ratio: 0.259

## CNCc1ccc(NC(=O)c2c[nH]c3c2C(=O)CCC3)cc1
concentration: 0.1 uM
  Wnt reporter firefly/Renilla luciferase ratio: 1.24
concentration: 1 uM
  Wnt reporter firefly/Renilla luciferase ratio: 1.06
concentration: 10 uM
  Wnt reporter firefly/Renilla luciferase ratio: 1.69
concentration: 100 uM
  Wnt reporter firefly/Renilla luciferase ratio: 0.318

## CCO[Si](CCCNC(N)=O)(OCC)OCC [1-[3-(Triethoxysilyl)propyl]urea]
concentration: 0.1 uM
  Wnt reporter firefly/Renilla luciferase ratio: 1.11
concentration: 1 uM
  Wnt reporter firefly/Renilla luciferase ratio: 0.853
concentration: 10 uM
  Wnt reporter firefly/Renilla luciferase ratio: 1.36
concentration: 100 uM
  Wnt reporter firefly/Renilla luciferase ratio: 1.66

## CC(=O)OC1C(=O)C2(C)C(O)CC3OCC3(OC(C)=O)C2C(OC(=O)c2ccccc2)C2(O)CC(OC(=O)C(O)C(NC(=O)c3ccccc3)c3ccccc3)C(C)=C1C2(C)C (stereo not drawn) [Taxol]
concentration: 0.01 uM
  Wnt reporter firefly/Renilla luciferase ratio: 1.29
concentration: 0.1 uM
  Wnt reporter firefly/Renilla luciferase ratio: 0.822
concentration: 1 uM
  Wnt reporter firefly/Renilla luciferase ratio: 0.575
concentration: 10 uM
  Wnt reporter firefly/Renilla luciferase ratio: 0.409
concentration: 100 uM
  Wnt reporter firefly/Renilla luciferase ratio: 1.98

## Nc1ccc2c(c1)C(=O)c1ccccc1C2=O [2-Aminoanthraquinone]
concentration: 0.1 uM
  Wnt reporter firefly/Renilla luciferase ratio: 1.06
concentration: 1 uM
  Wnt reporter firefly/Renilla luciferase ratio: 1.2
concentration: 10 uM
  Wnt reporter firefly/Renilla luciferase ratio: 1.28
concentration: 100 uM
  Wnt reporter firefly/Renilla luciferase ratio: 1.58

## O=C(OCCOCCOC(=O)c1ccccc1)c1ccccc1 [Diethylene glycol dibenzoate]
concentration: 0.1 uM
  Wnt reporter firefly/Renilla luciferase ratio: 1.08
concentration: 1 uM
  Wnt reporter firefly/Renilla luciferase ratio: 1.16
concentration: 10 uM
  Wnt reporter firefly/Renilla luciferase ratio: 1.34
concentration: 100 uM
  Wnt reporter firefly/Renilla luciferase ratio: 1.44

— the supplement of paper PMC9254222
